The list is not random: actives were taken first. Their share in the collection is about 3.2%.
CaV13 FRET inh: Primary screen for inhibitors of IQ motif and Ca2+-dependent inactivation inhibitor domain binding in CACNA1D, Förster resonance energy transfer in living cells, …; HEK cells, CFP/YFP FRET ICDI-IQ, plate reader, 10 min; percent FRET-ratio fall versus neutral wells; inhibition, % at 12.3 µM; actives 0.098% (n = 340,000);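 active means mean replicate inhibition of at least 30% and at least 1% of replicates passing that level; inconclusive means only one of the two criteria is met; inactive means neither criterion is met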;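 further: 0% = median of the neutral control wells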
rRNA inh HTS: reduced GFP signal of wild-type E. coli, primary screen, bacterial rRNA inhibitor project, GFP/RFP fluorescence, OD600, single point. E. coli WT GFP vs humanized-ribosome RFP mutants, 24 h; stronger effect = lower value; DMSO median 0, no signal -100. GFP signal change (wild-type ribosome), % (concentration not given with the values). actives 1.6% (n = 350,000). AID 720706, 2013;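 active means significant combined selectivity score with lowered wild-type GFP, culture density cut under 30%, mutant RFP and density less affected; inactive means any of these conditions unmet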
DENV2 CPE: inhibitors of DENV2 cytopathic effect, primary screen, cell-based, plate reader, single concentration; DENV2-infected cells, cytopathic effect rescue; CPE inhibition, % at 9.99 µM; actives 1.7% (n = 350,000); in the data active means CPE inhibition above about 20%, passing the limit was not always enough; inconclusive means no clear call, values can overlap the other calls; tested in BHK-21 cells;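 further: 0% = median of neutral control wells and 100% = median of positive control wells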
INS-1E GSIS act: GLuc luminescence reporter in INS-1E cells, primary screen for activators of glucose-dependent secretion of insulin. INS-1E GLuc reporter insulin secretion, 2-3 h. actives 0.61% (n = 370,000). activation, % at 16.6 µM;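 active means lowest replicate activation of at least 40%, so every replicate reaches that level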;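 further: 0% = median of neutral control wells and 100% = median of IBMX positive control wells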
ERAP1 HTS inh: human ERAP1 aminopeptidase inhibitors, primary screen, biochemical, single point, plate reader; recombinant ERAP1, Leu-AMC fluorescence, 60 min; inhibition, % at 10.7 µM; AID 652197, 2013; actives 0.15% (n = 340,000);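 active means mean replicate inhibition of at least 30%, or all replicates individually reaching that 30% level; inactive means mean below 30% and not every replicate reaching it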;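 further: 0% = neutral control wells and 100% = L-leucinethiol positive control wells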
PGC1a acetyl inh: inhibitors of PGC1a acetylation signal, primary screen, cell-based, U2OS, AlphaScreen, inhibitor mode | inhibition, % at 15.6 µM | AlphaScreen anti-acetyl-lysine; with virally co-expressed GCN5 acetyltransferase | actives 0.17% (n = 350,000);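 active means every replicate shows inhibition of at least 40%; inconclusive means mean inhibition at least 40% but some replicate below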;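 further: 0% = neutral control wells and 100% = positive control wells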
* marks the source's active call; other numbers are inactive results; u = inconclusive; x = not tested or not shown; ! = a repeat was not active.

SMILES	CaV13 FRET inh	rRNA inh HTS	DENV2 CPE	INS-1E GSIS act	ERAP1 HTS inh	PGC1a acetyl inh
COc1cc(C2C(C#N)=C(N)OC3=C2C(=O)CC(C)(C)C3)c([N+](=O)[O-])cc1OC (stereo not given)	-4.3	x	x	x	x	7.1
CCCCCCCCN1C(=O)[C@H](CC(=O)N2CCCCC2)C[C@@]2(C(=O)OC)CCCCC=C12	-4.4	-8.4	4.3	46.7*	x	x
COc1ccc(NC(=O)N(C)C[C@@H]2Oc3ccc(NS(=O)(=O)c4ccccc4)cc3CC(=O)N([C@H](C)CO)C[C@@H]2C)cc1	x	1.8	39.0*	6.0	-0.7	3.2
C[C@H]1CCCCO[C@@H](CN(C)Cc2ccc3c(c2)OCO3)[C@@H](C)CN([C@@H](C)CO)C(=O)c2cc(N(C)C)ccc2O1	x	-2.8	6.6	13.8	2.0	-31.8
CN(C)S(=O)(=O)c1ccc(C(=O)OCC(=O)Nc2sc3c(c2C#N)CCCCC3)cc1	5.2	1.8	13.1	1.2	-3.2	x
COC(=O)c1cccc(NC(=O)c2ccc(OC)c(Cl)c2)c1	5.3	-30.5*	x	9.6	2.4	-18.6
COc1ccc(S(=O)(=O)Nc2ccccc2OC)cc1N=Nc1c(O)[nH]c(=S)[nH]c1=O	-7.1	19.9	-3.4	98.8*	0.4	9.7
COc1ccc(OCC(=O)N/N=C/c2ccncc2)cc1	-6.3	-0.6	-3.7	6.9	-3.2	4.0
CCOc1ccc(Nc2nc(N)c([N+](=O)[O-])c(N3CCOCC3)n2)cc1	-4.5	20.2	-2.6	13.1	0.9	-5.2
CCOC(=O)c1c(NC(=O)CN2CCCCC2)sc2c1CCN(C(=O)OCC)C2	-7.6	-38.3*	-4.2	-32.2	-2.1	x
Cc1ccc(Cl)cc1N1CCN(C(c2cccnc2)c2nnnn2C2CCCCC2)CC1 (stereo not given)	x	x	x	-12.1	x	-4.8
C[C@H]1CN([C@@H](C)CO)C(=O)CCCn2nncc2CO[C@H]1CN(C)S(=O)(=O)c1ccccc1F	-2.5	16.5	27.4*!	14.9	-2.1	-6.5
C[C@H]1CN([C@@H](C)CO)C(=O)c2cccc(NC(=O)C3CCOCC3)c2O[C@@H]1CN(C)C(=O)Nc1ccc(F)cc1	x	4.5	4.9	1.8	-0.4	6.5
CCC(=O)Nc1ccc2c(c1)C(=O)N(C)[C@@H]1CC[C@H](CC(=O)O)O[C@H]1CO2	x	2.7	24.0*	0.2	-0.5	6.6
CC(C)NC(=O)NCC[C@H]1CC[C@H](NS(=O)(=O)c2ccccc2)[C@H](CO)O1	x	2.1	20.6	6.5	-2.2	-10.4
C[C@@H]1CN([C@H](C)CO)C(=O)CCCn2nncc2CO[C@H]1CN(C)S(=O)(=O)c1cn(C)cn1	-8.3	0.3	16.2	-2.3	-2.6	105.5*
COc1cccc(-c2ccc3n(c2=O)C[C@H]2[C@H](CO)[C@@H](C(=O)N(C)C)N(C(=O)C4CCCC4)[C@@H]32)c1	x	0.7	7.5	7.3	0.4	x
COc1ccc2c3c([nH]c2c1)[C@@H](CO)N(S(C)(=O)=O)CC31CN(C(=O)c2ccncc2)C1	x	2.3	4.1	22.0	-1.1	5.3
CCN1[C@@H]2c3cccc(=O)n3C[C@@H]2[C@@H](CO)[C@@H]1C(=O)NC1Cc2ccccc2C1	x	-0.4	17.4	12.4	-1.2	x
CCOC(=O)C1CCCN(C(=O)c2ccc(OC(C)=O)cc2)C1 (stereo not given)	-5.1	x	x	x	x	1.6
C[C@@H]1CN([C@H](C)CO)C(=O)c2cc(N(C)C)ccc2O[C@H]1CN(C)C(=O)Nc1ccc2c(c1)OCO2	x	3.1	-4.1	15.1	2.9	-8.8
CC1=NOC(=O)/C1=C\c1ccc(-c2ccc(Br)cc2C(=O)O)o1	-2.6	18.6	-9.8	-3.9	37.6*	21.4
CCOC(=O)C1CSCCS(=O)(=O)N1Cc1cc(F)ccc1Br (stereo not given)	-3.8	-33.5*	u	-29.3	-3.0	x
O=C(Cc1cccc(NC(=O)C2CCCN(C(=O)CCc3ccccc3)C2)c1)Nc1cccc(C(=O)N2CCCCC2)c1 (stereo not given)	-5.4	-18.0*	5.9	-11.5	-2.7	-8.9
O=C(O)c1ccc(CNC(=O)C2CCCN2C(=O)OCc2ccccc2)cc1 (stereo not given)	-20.5	16.6	25.5*	2.4	-6.6	x
COc1ccc(S(=O)(=O)Nc2cccc3c2O[C@H](CN(C)C(=O)Nc2ccc(C(F)(F)F)cc2)[C@H](C)CN([C@@H](C)CO)C3=O)cc1	x	-5.3	-14.6	-28.8	-1.5	-1.7
